In the library only some 2.4% were active in any assay of this set; here they are far more common.
D2 antag: D2 dopamine receptor (human) antagonism. HEK293 TREx D2 cells, calcium flux, dopamine EC80. inhibition, % at 10 µM. 2% of 340,000 active. AID 485344; in the data active = inhibition above about 30%; inactive = below that, where a call was filed; note: 0% is about no effect
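Tetracycline-induced HEK293 TREx cells expressing D2 receptor forced-coupled to calcium signalling, loaded with no-wash calcium dye. Compounds added and calcium flux read 180 s, then dopamine added at EC80 and read a further 180 s.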
D2 ag-1: agonists of human D2 dopamine receptor; activation, % at 2 µM; HEK293 T-REx D2 cells, calcium flux agonist mode; AID 485358; P14416; 0.53% of 340,000 active;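 active = activation over 3 SD above normal in the single-dose calcium agonist read, cut at about 30% in these data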; note: 0% is about no effect
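Agonism scored from kinetic calcium signal (1 read/sec, 180 s) following compound pin transfer, after a 10 s baseline. Cells: HEK293 Trex line expressing inducible D2 receptor coupled to calcium, dye-loaded after overnight culture at 30 C.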
D2 PAM-1: D2 dopamine receptor (human) potentiation | P14416 | HEK293 T-REx D2, calcium flux, EC20 dopamine potentiation | potentiation, % at 10 µM | 0.34% of 340,000 active;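 active = potentiation over 3 SD above the plate norm, cut at about 30% in these data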; note: 0% is about no effect
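Calcium flux readout, no-wash dye, 1 read/s. Inducible HEK293 Trex D2 line, overnight 30 C. Compound alone 180 s (agonist flags), then EC20 dopamine, another 180 s to score potentiation.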
D2 ag-2: agonists of human D2 dopamine receptor (beta-arrestin) | activation, % (concentration not given with the values) | DiscoveRx PathHunter D2 beta-arrestin, luminescence, 90 min; 100% = 57 uM dopamine signal | 0.084% of 360,000 active; in the data active = activation above about 40%; inconclusive = between about 15% and that limit
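Agonist mode: compounds alone added to overnight-plated D2 PathHunter cells for 90 min at 37 C, with 57 uM final dopamine (EC100) defining full response. Beta-arrestin recruitment detected by chemiluminescent reagent, read after 1 h at ambient temperature.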
D2 PAM-2: human D2 receptor positive allosteric modulation; AID 624464; P14416; DiscoveRx D2 beta-arrestin cells, luminescence, 90 min; 100% = 57 uM dopamine signal; 0.23% of 360,000 active; potentiation, % (concentration not given with the values); in the data active = potentiation above about 50%; inconclusive = mostly about 30% to 49%
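PathHunter beta-arrestin assay in DiscoveRx D2 cells. Compounds were added with an EC20 of dopamine (50 nM final) for 90 min at 37 deg C. Luminescence was read 1 h after detection reagent, with 57 uM dopamine as the EC100 control.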
D3 ag: D3 receptor agonism confirmed, beta-arrestin readout; AID 720506; 4% of 2,300 active; shares compounds with D2 ag-1; Potency, µM (highest dose often 76.9 µM), for the others: at the top dose activation, hits mostly activators; DiscoveRx D3 beta-arrestin cells, luminescence, 90 min;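 note: potency is the fitted concentration of half-maximal effect; 100% = dopamine control response; nearly all actives have a fitted effect of over 70% in size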
Target sequence (P35462 whole entry, looked up): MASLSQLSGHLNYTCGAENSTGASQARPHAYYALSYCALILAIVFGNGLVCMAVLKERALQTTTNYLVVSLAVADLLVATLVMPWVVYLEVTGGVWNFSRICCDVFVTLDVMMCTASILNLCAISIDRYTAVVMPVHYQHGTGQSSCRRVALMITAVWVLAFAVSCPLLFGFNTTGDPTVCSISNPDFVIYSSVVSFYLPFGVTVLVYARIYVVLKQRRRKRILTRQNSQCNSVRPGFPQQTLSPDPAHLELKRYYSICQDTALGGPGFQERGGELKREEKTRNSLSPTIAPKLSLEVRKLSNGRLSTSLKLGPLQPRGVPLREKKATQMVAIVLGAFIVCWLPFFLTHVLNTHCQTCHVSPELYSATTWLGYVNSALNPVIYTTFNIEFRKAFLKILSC
D2 ag-3: counter-screen for D3 agonists: human D2 dopamine receptor agonism. shares compounds with D2 ag-1. DiscoveRx PathHunter D2 beta-arrestin, luminescence, 90 min; response scale: percent relative to full dopamine signal. Potency, µM (top dose mostly 76.9 µM), for the others: at the highest dose activation, actives largely listed as activators. 5.9% of 2,300 active. AID 720507; note: potency is the fitted concentration of half-maximal effect; % of control where 0% means no effect; nearly all actives have a fitted effect of over 70% in size
Active calls of the source: *; ? = inconclusive; / = no result given. Unless noted, calls come from the whole dose curve; as a rule, active = well fitted activation curve with a large enough effect; inconclusive = small, poorly fitted or top-dose-only effect; inactive = flat fitted curve, though single readings scatter.

SMILES	D2 antag	D2 ag-1	D2 PAM-1	D2 ag-2	D2 PAM-2	D3 ag	D2 ag-3
O=C(Nc1nnc(SCc2ccc(F)cc2)s1)C1CC(=O)N(c2ccc3c(c2)OCCO3)C1 (stereo not given)	-7.8	42.6*	-27.2	-1.6	-2.1	8.0%	-3.8%
Cc1cc(OC(C)C(=O)N2C[C@H]3C[C@@H](C2)c2cccc(=O)n2C3)c2c(C)c(C)c(=O)oc2c1 (stereo not given in full)	-1.4	41.5*	1.6	-3.7	-6.0	-6.8%	-4.9%
COc1ccc(C(CNC(=O)COc2ccccc2C)N2CCCCC2)cc1 (stereo not given)	14.2	0.1	-25.0	-2.6	-30.2	/	/
COc1cc(NC(=O)NCCN2CCN(c3ccccc3)CC2)cc(OC)c1OC	76.0*	75.0*	-30.8	4.1	-9.5	9.6%	?
CSc1nc2ccc(NC(=O)c3ccc(F)c(F)c3)cc2s1	-11.0	2.3	-4.8	-2.1	-4.6	/	/
CCc1ccc(NC(=O)c2ccc(F)c(S(=O)(=O)NCc3ccc(Cl)c(Cl)c3)c2)cc1	/	0.4	/	/	/	/	/
O=C(c1ccco1)N1CCC(N2CCN(c3ccccc3)CC2)CC1	60.8*	78.4*	-20.9	1.3	-9.7	?	29.4%
COc1cccc(CNc2ccc([N+](=O)[O-])cc2C)c1	-6.9	-1.1	0.2	-4.1	-27.7	/	/
Cc1cccc2sc(N(Cc3cccnc3)C(=O)Cc3ccccc3)nc12	/	21.5	0.3	/	/	/	/
CCOc1cc(CN2CCCC(N3CCN(c4ccc(F)cc4)CC3)C2)ccc1OC (stereo not given)	-1.7	0.0	-15.5	-3.6	-0.7	/	/
O=C(COc1ccccc1)NCC(c1ccco1)N1CCN(c2ccccc2)CC1 (stereo not given)	-11.2	1.4	7.1	-1.2	-3.7	0.6%	12.2%
Cc1ccc(NC(=O)c2nc[nH]c2C(=O)NCCCCCNC(=O)OC(C)(C)C)cc1	-2.5	-0.2	-13.9	4.6	5.8	11.8%	-0.8%
Cc1ccc(-n2c(=O)c3c(cnn3C)n(CC(=O)Nc3cc(C)ccc3C)c2=O)cc1	/	-0.6	2.1	/	/	/	/
CCOc1ccccc1NC(=O)c1c(NC(=O)COc2ccccc2)sc2c1CCCCC2	/	0.5	6.3	/	/	/	/
N#CC1=C(N)NC(SCC(=O)Nc2ccc(Br)cc2)=C(C#N)C12CCCCC2	-40.8	75.4*	-17.6	-0.8	-36.2	7.4%	8.0%
COc1ccccc1CNC(=O)CS(=O)(=O)Cc1nc(-c2ccccc2C)oc1C	/	-1.2	2.0	/	/	/	/
O=C1C(=O)N(CCCn2ccnc2)C(c2cccnc2)/C1=C(/O)c1ccc(F)cc1 (stereo not given)	24.3	40.1*	-21.5	-1.0	-5.0	-9.5%	-3.2%
CCN(CC)c1ccc(/C=C(/C#N)C(=O)NC(C)C)o1	8.8	9.5	-6.9	-4.1	-8.6	/	/
CCOC(=O)c1c(C)oc2c1c(CN1CCN(CCO)CC1)c(O)c1ccccc12	-9.8	0.0	6.7	6.3	21.5	/	/
CCSc1nnc2c(n1)OC(c1ccc(C)s1)Nc1ccccc1-2 (stereo not given)	/	-0.3	-4.1	/	/	/	/
Cc1cc(C)c(OCC(O)CN2CCN(c3ccccn3)CC2)c(C)c1 (stereo not given)	78.1*	78.8*	-25.9	48.2*	?	0.0794µM*	10µM*
CSc1ccc(-c2nc3ncccn3c2Nc2ccc(C)c(C)c2)cc1	/	-0.3	0.5	/	/	/	/
COc1ccc(NC(=O)C(=O)NCCN2CCN(C(=O)c3cccs3)CC2)cc1	44.4*	14.0	5.6	1.0	-18.3	?	6.6%
C[C@H]1[C@H](C)CC[C@]2(C)CC[C@]3(C)C(=CC(=O)C4[C@@]5(C)CC[C@H](O)C(C)(C)C5CC[C@]43C)[C@H]12 (stereo not given in full)	20.7	0.0	0.2	-4.0	-0.3	-1.7%	-0.8%
O=C(O)c1ccc2noc(-c3ccccc3)c2c1	-11.0	0.5	1.5	3.0	-4.0	/	/
SMILES	D2 antag	D2 ag-1	D2 PAM-1	D2 ag-2	D2 PAM-2	D3 ag	D2 ag-3
CCc1ccc2oc(C(=O)Nc3cc(C)ccc3C)cc(=O)c2c1	/	/	1.1	/	/	/	/
O=C(c1c(F)cccc1F)N1CCN(CCOc2ccccc2)CC1	21.5	60.0*	-9.3	0.7	-8.9	?	18.3%
CCc1nn(C(CC)C(=O)NCCCc2ccccc2)c(=O)c2cc3occc3n12 (stereo not given)	1.3	-0.2	-4.1	0.4	-14.8	/	/
O=[N+]([O-])c1ccc(C(O)CN2CCN(c3ccccc3)CC2)cc1 (stereo not given)	46.4*	59.7*	-19.9	?	-3.9	?	?
COc1ccc(C2Nc3ccccc3NC3=C2C(=O)CC(C)(C)C3)cc1OC (stereo not given)	37.9*	0.3	-3.7	7.9	-5.6	-0.5%	-1.1%
O=C(NCC(c1ccco1)N1CCN(c2ccccc2)CC1)c1cccs1 (stereo not given)	26.7	5.4	12.1	11.3	-7.3	13.6%	17.1%
Cc1ccc(CSc2ccc(S(=O)(=O)N3CCCC3)cn2)cc1	7.6	-1.5	6.3	-3.3	-0.1	/	/
Cc1ccc(NC(=O)CSc2nccn2C2CCCC2)cc1Cl	/	-0.1	5.0	/	/	/	/
COc1ccc2cc(C(=O)C3CCCN(Cc4cnc(N5CCOCC5)s4)C3)ccc2c1 (stereo not given)	-4.1	36.1*	-14.1	0.1	-5.1	-8.6%	-0.4%
CN(Cc1cnn(C)c1)C(=O)C1CCC(=O)N(Cc2cccc(C(F)(F)F)c2)C1 (stereo not given)	/	/	/	-2.1	10.3	/	/
CCc1nn2c(=O)cc(COC(=O)c3ccccc3NC(=O)COc3ccc(F)cc3)nc2s1	/	-1.7	-0.9	/	/	/	/
COc1ccc(OCCN2CCN(C(=O)c3ccc(OC)cc3)CC2)cc1	12.6	42.1*	-10.2	2.5	-7.2	0.447µM*	18.3%
COc1ccc(CN2CCN(C(=O)CC(C)C)CC2)cc1	22.9	38.1*	-4.1	-2.0	-8.3	-1.6%	3.1%
CC(=O)c1ccc(S(=O)(=O)NC2CC(=O)N(c3cccc(F)c3)C2)cc1 (stereo not given)	7.1	-0.7	6.5	-1.4	-0.8	/	/
CCCCc1nc2ccccc2n2c(-c3ccc(C)cc3)c3c(=O)n(C)c(=O)n(C)c3c12	/	0.0	12.7	/	/	/	/
CCOC(=O)N1CCN(C(=O)c2ccc(OC)c(OC)c2)CC1	-12.6	-1.2	-4.2	-2.5	-12.0	/	/
O=C(N/C(=C/c1ccc(F)cc1)C(=O)N1CCOCC1)c1ccccc1	0.1	-0.1	2.5	-8.1	-7.3	-7.7%	-3.4%
COc1ccc(Oc2cc(C)c3ccccc3n2)cc1	44.6*	43.9*	-19.0	?	?	?	?

Source: PubChem
